# Legend:
# Assay in all cases: DAPPL (digital affinity profiling via proximity ligation, sequencing); 10 mM Tris-HCl pH 7.5, 50 mM NaCl, 1 mM DTT, 4% glycerol, room temperature, 30 min; GST-TFs on glutathione beads, 16-mer random dsDNA library, 0.1% formaldehyde crosslink after washing; high values mean tight binding
# FEV = biological target: T1, FEV (Homo sapiens, UniProt Q99581 1-238); conditions: protein: recombinant; tags: N-terminal GST; dsDNA, one strand shown
# T1 sequence: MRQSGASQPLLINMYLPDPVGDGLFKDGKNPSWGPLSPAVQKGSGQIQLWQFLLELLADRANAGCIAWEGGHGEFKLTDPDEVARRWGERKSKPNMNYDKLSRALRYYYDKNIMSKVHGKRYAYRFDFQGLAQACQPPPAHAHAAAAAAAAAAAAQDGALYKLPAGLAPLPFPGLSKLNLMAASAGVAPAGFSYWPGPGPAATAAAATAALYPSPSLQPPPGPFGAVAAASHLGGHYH
# How it was run: (§1)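 Sequencing on an Illumina NextSeq500 followed washing, crosslinking with 0.1% formaldehyde, proximity ligation (BsaI/T4 ligase, 1 h, 37 °C) and PCR amplification of pools that had been incubated for 30 min at room temperature with 200 nmole of a random double-stranded 16-mer DNA library in Tris/NaCl/DTT/glycerol buffer. Each pool held DNA-barcoded human transcription factors, expressed in yeast as GST fusions and captured on glutathione beads, plus a tag-only sample. Binding signal is a hexamer's read frequency for a factor divided by its frequency in the tag-only sample.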
# ETV5 = ETV5 (Homo sapiens, UniProt P41161 1-510); conditions: protein: recombinant; tags: N-terminal GST; dsDNA, one strand shown
# Sequence of ETV5 (P41161 whole entry): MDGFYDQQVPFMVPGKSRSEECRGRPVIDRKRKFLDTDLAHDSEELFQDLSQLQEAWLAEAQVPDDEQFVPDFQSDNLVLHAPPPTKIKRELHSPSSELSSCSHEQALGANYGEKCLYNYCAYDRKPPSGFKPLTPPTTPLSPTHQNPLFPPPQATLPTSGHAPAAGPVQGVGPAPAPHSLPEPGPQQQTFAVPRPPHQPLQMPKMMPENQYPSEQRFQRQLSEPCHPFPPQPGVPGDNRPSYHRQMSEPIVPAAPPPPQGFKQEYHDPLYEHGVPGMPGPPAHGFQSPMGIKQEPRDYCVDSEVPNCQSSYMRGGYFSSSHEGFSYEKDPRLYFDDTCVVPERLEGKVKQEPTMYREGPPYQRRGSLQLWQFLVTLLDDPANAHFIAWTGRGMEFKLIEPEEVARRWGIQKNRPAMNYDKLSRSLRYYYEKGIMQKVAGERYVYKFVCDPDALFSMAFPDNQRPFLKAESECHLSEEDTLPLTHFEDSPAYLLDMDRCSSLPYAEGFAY
# How it was run: as §1
# HSF1 = HSF1 (Homo sapiens, UniProt Q00613 1-529); conditions: protein: recombinant; tags: N-terminal GST; chain copies: 3; dsDNA, one strand shown
# Sequence of HSF1 (Q00613 whole entry): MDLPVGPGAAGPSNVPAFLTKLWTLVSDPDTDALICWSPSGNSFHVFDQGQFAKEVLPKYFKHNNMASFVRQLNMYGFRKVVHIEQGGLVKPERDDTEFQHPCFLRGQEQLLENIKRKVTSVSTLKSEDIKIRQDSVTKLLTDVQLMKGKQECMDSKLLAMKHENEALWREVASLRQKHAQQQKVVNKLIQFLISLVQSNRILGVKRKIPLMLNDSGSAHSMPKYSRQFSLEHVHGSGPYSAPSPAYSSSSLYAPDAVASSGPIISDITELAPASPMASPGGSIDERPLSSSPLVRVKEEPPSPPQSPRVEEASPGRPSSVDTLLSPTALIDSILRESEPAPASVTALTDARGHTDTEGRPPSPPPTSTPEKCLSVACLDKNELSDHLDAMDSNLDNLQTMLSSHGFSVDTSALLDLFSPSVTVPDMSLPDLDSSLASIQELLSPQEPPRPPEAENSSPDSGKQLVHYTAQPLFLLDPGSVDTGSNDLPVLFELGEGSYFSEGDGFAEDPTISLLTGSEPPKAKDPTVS
# How it was run: as §1
# SPIC = biological target: T2, SPIC (Homo sapiens, UniProt Q8N5J4 1-248); conditions: protein: recombinant; tags: N-terminal GST; dsDNA, one strand shown
# T2 sequence: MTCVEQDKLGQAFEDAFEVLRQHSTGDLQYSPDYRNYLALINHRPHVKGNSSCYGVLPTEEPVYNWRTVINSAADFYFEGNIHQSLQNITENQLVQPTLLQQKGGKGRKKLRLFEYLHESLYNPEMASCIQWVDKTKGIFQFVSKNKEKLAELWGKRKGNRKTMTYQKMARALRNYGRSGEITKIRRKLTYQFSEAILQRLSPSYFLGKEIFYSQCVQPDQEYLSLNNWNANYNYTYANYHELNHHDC
# How it was run: as §1
# ELF4 = ELF4 (Homo sapiens, UniProt Q99607 1-663); conditions: protein: recombinant; tags: N-terminal GST; dsDNA, one strand shown
# Sequence of ELF4 (Q99607 whole entry): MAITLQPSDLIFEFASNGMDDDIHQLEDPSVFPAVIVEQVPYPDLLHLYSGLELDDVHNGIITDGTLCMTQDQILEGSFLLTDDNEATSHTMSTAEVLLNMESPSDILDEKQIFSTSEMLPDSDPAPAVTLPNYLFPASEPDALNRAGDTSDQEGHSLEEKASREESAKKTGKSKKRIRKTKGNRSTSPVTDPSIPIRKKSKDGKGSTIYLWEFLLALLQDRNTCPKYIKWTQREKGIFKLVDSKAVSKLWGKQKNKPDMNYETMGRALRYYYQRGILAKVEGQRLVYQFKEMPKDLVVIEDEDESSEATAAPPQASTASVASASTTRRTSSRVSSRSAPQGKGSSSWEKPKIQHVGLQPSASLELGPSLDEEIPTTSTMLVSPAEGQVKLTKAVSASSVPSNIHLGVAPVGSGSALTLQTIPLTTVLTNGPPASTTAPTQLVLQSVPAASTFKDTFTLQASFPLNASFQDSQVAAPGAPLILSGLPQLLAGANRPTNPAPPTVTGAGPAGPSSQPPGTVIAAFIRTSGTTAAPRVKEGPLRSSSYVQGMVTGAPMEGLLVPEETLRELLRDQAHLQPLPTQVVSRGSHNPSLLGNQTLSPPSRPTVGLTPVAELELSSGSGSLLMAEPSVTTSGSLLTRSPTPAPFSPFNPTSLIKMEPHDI
# How it was run: as §1
# ELK4 = biological target: T3, ELK4 (Homo sapiens, UniProt P28324-2 1-405); conditions: protein: recombinant; tags: N-terminal GST; dsDNA, one strand shown
# T3 sequence: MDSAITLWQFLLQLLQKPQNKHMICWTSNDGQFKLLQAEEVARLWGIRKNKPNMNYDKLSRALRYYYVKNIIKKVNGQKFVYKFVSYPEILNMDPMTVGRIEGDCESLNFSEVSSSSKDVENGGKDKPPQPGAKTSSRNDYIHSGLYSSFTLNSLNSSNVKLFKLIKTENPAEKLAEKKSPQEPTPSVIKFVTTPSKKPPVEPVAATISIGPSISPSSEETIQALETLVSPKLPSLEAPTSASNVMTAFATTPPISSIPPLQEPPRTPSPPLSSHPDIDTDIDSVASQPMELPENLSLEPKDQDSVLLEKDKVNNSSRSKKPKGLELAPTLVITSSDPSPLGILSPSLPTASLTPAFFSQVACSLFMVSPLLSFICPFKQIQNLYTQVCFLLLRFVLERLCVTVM
# How it was run: as §1
# ETV2 = biological target: T4, ETV2 (Homo sapiens, UniProt O00321 1-342); conditions: protein: recombinant; tags: N-terminal GST; dsDNA, one strand shown
# T4 sequence: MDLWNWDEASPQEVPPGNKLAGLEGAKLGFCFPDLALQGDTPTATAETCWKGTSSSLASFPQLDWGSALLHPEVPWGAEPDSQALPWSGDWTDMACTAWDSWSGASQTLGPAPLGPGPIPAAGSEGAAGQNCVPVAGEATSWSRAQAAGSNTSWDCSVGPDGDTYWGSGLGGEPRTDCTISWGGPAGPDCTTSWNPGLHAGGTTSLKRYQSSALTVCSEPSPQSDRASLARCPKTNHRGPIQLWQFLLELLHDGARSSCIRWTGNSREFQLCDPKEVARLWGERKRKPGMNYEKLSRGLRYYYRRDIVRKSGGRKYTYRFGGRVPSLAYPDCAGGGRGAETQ
# How it was run: as §1
# ELF3 = biological target: T5, ELF3 (Homo sapiens, UniProt P78545 1-371); conditions: protein: recombinant; tags: N-terminal GST; dsDNA, one strand shown
# T5 sequence: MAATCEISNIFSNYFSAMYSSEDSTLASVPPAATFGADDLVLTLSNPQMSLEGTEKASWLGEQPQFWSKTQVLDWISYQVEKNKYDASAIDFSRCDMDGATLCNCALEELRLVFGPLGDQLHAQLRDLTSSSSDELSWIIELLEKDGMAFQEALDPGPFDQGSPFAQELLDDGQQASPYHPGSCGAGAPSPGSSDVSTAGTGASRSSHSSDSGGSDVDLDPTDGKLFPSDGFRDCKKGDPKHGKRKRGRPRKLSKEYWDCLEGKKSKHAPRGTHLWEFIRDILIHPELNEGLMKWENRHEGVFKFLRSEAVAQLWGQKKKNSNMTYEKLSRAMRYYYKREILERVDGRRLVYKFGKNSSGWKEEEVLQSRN
# How it was run: as §1
# CRX = CRX (Homo sapiens, UniProt O43186 1-299); conditions: protein: recombinant; tags: N-terminal GST; dsDNA, one strand shown
# Sequence of CRX (O43186 whole entry): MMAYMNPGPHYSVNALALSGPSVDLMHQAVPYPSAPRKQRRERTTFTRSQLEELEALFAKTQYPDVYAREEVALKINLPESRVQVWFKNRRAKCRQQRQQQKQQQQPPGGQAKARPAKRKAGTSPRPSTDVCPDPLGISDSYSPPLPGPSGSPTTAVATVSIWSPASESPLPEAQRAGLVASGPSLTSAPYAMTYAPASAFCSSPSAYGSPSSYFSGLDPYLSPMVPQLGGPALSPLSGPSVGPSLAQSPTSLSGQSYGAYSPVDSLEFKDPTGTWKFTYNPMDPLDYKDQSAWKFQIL
# How it was run: as §1
sequence,measurement,setting,value
ATAACA,binding signal,FEV,"1.28 fold enrichment (6-mer frequency, TF over GST control)"
same,binding signal,ETV5,"1.25 fold enrichment (6-mer frequency, TF over GST control)"
same,binding signal,HSF1,"1.2 fold enrichment (6-mer frequency, TF over GST control)"
same,binding signal,SPIC,"1.31 fold enrichment (6-mer frequency, TF over GST control)"
same,binding signal,ELF4,"1.28 fold enrichment (6-mer frequency, TF over GST control)"
same,binding signal,ELK4,"1.2 fold enrichment (6-mer frequency, TF over GST control)"
same,binding signal,ETV2,"1.28 fold enrichment (6-mer frequency, TF over GST control)"
same,binding signal,ELF3,"1.21 fold enrichment (6-mer frequency, TF over GST control)"
same,binding signal,CRX,"1.39 fold enrichment (6-mer frequency, TF over GST control)"

# Source: PMC7862700, “An all-to-all approach to the identification of sequence-specific readers for epigenetic DNA modifications on cytosine”
